Bioassay records: PubChem, National Center for Advancing Translational Sciences (NCATS)
Giardia FBPA inh-1: Giardia lamblia aldolase inhibition; A8B2U2; purified Giardia FBPA; Potency, µM (doses to about 59.6 µM), without a hit: top-dose activity, negative = inhibition, most hits filed as inhibitors; actives 0.71% (n = 290,000); also: % is scaled to controls: 0 for no effect and ±100 for the full control effect; nearly all actives have a fitted effect of over 55% in size
Target sequence (A8B2U2 whole entry, looked up): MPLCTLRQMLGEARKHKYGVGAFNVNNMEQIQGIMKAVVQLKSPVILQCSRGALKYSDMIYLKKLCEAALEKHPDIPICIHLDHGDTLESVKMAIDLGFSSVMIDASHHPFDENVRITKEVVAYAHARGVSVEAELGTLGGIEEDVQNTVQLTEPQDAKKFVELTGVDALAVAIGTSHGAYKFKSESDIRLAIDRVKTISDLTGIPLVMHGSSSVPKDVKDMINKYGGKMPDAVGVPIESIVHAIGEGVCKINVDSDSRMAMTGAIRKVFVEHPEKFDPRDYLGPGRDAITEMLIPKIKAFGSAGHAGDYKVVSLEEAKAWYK
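Giardia FBPA (40 nM reagent) was preincubated 10 min at RT with compound (up to 57.5 uM final), then substrate plus GAPDH/TPI/NAD/arsenate coupling system with diaphorase/resazurin was added; resorufin fluorescence (525/598 nm) was read after 20 min.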
LmPK inhibitor: LmPK (Leishmania mexicana) enzyme inhibition; Q27686; purified LmPK, Kinase-Glo ATP luminescence, 1 h; Potency, µM (top dose mostly 57.5 µM), without a hit: top-dose activity change, negative = inhibition, actives largely listed as inhibitors; actives 0.37% (n = 290,000); AID 1721; also: % is scaled to controls: 0 for no effect and ±100 for the full control effect
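Purified LmPK (0.1 nM) with 0.5 mM PEP and 0.1 mM ADP in imidazole buffer pH 7.2 with MgCl2/KCl, 1 h at room temperature. ATP formed was read by luciferase luminescence and normalized to no-enzyme and uninhibited controls.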
Tb PYK inh: blocks Trypanosoma brucei pyruvate kinase; actives 0.12% (n = 410,000); Q57TT1; TbPYK enzyme, Kinase-Glo Plus ATP luminescence, 45 min; Potency, µM (doses to about 76.8 µM), without a hit: at the highest dose activity, negative = inhibition, most hits filed as inhibitors; also: % is scaled to controls: 0 for no effect and ±100 for the full control effect; nearly all actives have a fitted effect of over 50% in size
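Enzyme and substrate buffer are dispensed first and compound is pin-transferred. ADP at 130 uM final then starts the reaction, which runs 45 min at room temperature. Detection reagent is added for 10 min before luminescence is imaged.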
RE007 growth inh: less growth of the S. pombe RE007 Vpr strain | actives 0.21% (n = 360,000) | Potency, µM (top dose mostly 92.2 µM), for the others: at the top dose activity change, negative = less growth, usual class: inhibitors | S. pombe RE007 Vpr strain, BacTiter-Glo ATP luminescence, 24 h; active = well fitted falling curve with a large enough effect; inconclusive = small, poorly fitted or top-dose-only effect; inactive = no such curve, though single readings can be large or run the other way; also: % is scaled to controls: 0 for no effect and ±100 for the full control effect; nearly all actives have a fitted effect of over 50% in size
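Fission yeast RE007 carrying one integrated HIV-1 vpr copy, seeded at OD 0.01 in PMG+AL medium with 23 nL pinned compound. Grown 24 h at 30 degrees; viability read by BacTiter-Glo luminescence after 5 min.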
Sm TGR block: inhibitors of Schistosoma mansoni thioredoxin glutathione reductase | Potency, µM (series often up to 114 µM), without a hit: at the top dose activity change, negative = inhibition, usual class: inhibitors | purified TGR, DTNB reduction, TNB absorbance 405 nm | actives 3% (n = 360,000); also: % is scaled to controls: 0 for no effect and ±100 for the full control effect; nearly all actives have a fitted effect of over 60% in size
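First, TGR (20 nM dispensed) and NADPH were mixed with compound. Second, a 15 min room-temperature incubation followed. Third, further NADPH and then DTNB were added to start the reaction. Finally, TNB absorbance was monitored kinetically.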
NS1 inh: blocks influenza NS1 protein function. Potency, µM (doses to about 46.1 µM), for inactives: at the highest dose activity, positive = more growth. actives 0.4% (n = 270,000); calls by dose curve; also: actives are rising curves; nearly all actives have a fitted effect of over 50% in size
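OD600 was taken as the measure of yeast growth restored by compound in an NS1-expressing S. cerevisiae strain. Cells had been washed out of glucose medium and diluted 1:100 into galactose -URA medium, pH 6.0.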
Giardia growth: blocks growth of Giardia lamblia trophozoites | shares compounds with Giardia FBPA inh-1 | Giardia lamblia trophozoite growth inhibition | Potency, µM (top dose mostly 57.5 µM), for inactives: top-dose activity change, negative = inhibition, most hits filed as inhibitors | actives 5% (n = 1,500) | AID 2785;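 also: trophozoites exposed to compound for 48 h at 37 °C; % is scaled to controls: 0 for no effect and ±100 for the full control effect; nearly all actives have a fitted effect of over 70% in size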
Mammalian tox: mammalian cytotoxicity of Giardia aldolase inhibitor hits; shares compounds with Giardia FBPA inh-1; mammalian cell viability counter-screen, qHTS; Potency, µM (titrated, usually from 57.5 µM), for inactives: top-dose viability change, negative = toxicity, actives largely listed as inhibitors; actives 4% (n = 1,500); AID 2786;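 also: Chinese hamster ovary cells used as mammalian cytotoxicity surrogate; viability measured as cellular ATP by luminescence; compound exposure lasted 48 h before reading; % is scaled to controls: 0 for no effect and ±100 for the full control effect; nearly all actives have a fitted effect of over 60% in size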
Giardia FBPA inh-2: confirmation of Giardia fructose-bisphosphate aldolase inhibitors | purified Giardia aldolase enzyme activity, qHTS | shares compounds with Giardia FBPA inh-1 | Potency, µM (titrated, usually from 57.5 µM), for inactives: at the top dose activity change, negative = inhibition, actives largely listed as inhibitors | actives 5% (n = 1,500) | AID 2787; also: % is scaled to controls: 0 for no effect and ±100 for the full control effect; nearly all actives have a fitted effect of over 45% in size
Rabbit FBPA inh: blocks rabbit muscle aldolase in Giardia aldolase selectivity test; shares compounds with Giardia FBPA inh-1; Rabbit muscle FBPA enzyme inhibition, selectivity counter-screen; Potency, µM (series often up to 57.5 µM), for the others: top-dose activity, negative = inhibition, usual class: inhibitors; actives 4% (n = 1,500); AID 2794; also: % is scaled to controls: 0 for no effect and ±100 for the full control effect; nearly all actives have a fitted effect of over 60% in size
GAPDH counter: counter-screen for Giardia aldolase inhibitors: GAPDH coupling enzyme; shares compounds with Giardia FBPA inh-1; GAPDH coupling enzyme counterscreen, biochemical, qHTS; Potency, µM (top dose mostly 57.5 µM), for the others: top-dose activity change, negative = inhibition, usual class: inhibitors; AID 2795; actives 6% (n = 1,500); also: % is scaled to controls: 0 for no effect and ±100 for the full control effect; nearly all actives have a fitted effect of over 55% in size
Starred values were filed as active, the others as inactive; ? = inconclusive; nt = not tested or not shown; ! = a repeat was not active; [ ] = remark or other dose. Sampled rows, rich in hits. Any-hit rate of the full collection: about 3.5%. Unless noted, calls follow the shape of the dose curve; as a rule, active = well fitted curve in the direction sought with a large enough effect; inconclusive = small, poorly fitted or top-dose-only effect, or another doubt; inactive = no such curve, though single readings can be large; an effect the other way counts as inactive or inconclusive. Potency is read from the fitted curve at half-maximal effect.

SMILES	Giardia FBPA inh-1	LmPK inhibitor	Tb PYK inh	RE007 growth inh	Sm TGR block	NS1 inh	Giardia growth	Mammalian tox	Giardia FBPA inh-2	Rabbit FBPA inh	GAPDH counter
COc1ccc(S(=O)(=O)N(CC(=O)Nc2cccc(C)c2)c2ccc(C)cc2)cc1OC	nt	nt	-3%	nt	15%	nt	nt	nt	nt	nt	nt
CCCN1CCN(CC(=O)Nc2nncs2)CC1	4.5µM*	2%	-1%	4%	5%	0%	9%	-8%	7%	9%	14%
CCOc1ccc(N(CC(=O)Nc2ccccc2C(=O)NCc2ccco2)S(C)(=O)=O)cc1	-7%	9%	1%	12%	3%	-10%	nt	nt	nt	nt	nt
CCc1cc(=O)n2c([nH]c3ccccc32)c1C#N	-25%	-19%	2%	8%	-17%	?	nt	nt	nt	nt	nt
C=CCN1C(=O)NC(=O)/C(=C/c2c(CCN(C)C(=O)c3ccccc3)cc3c(c2OC)OCO3)C1=O	-6%	-2%	-15%	-3%	-18%	11%	nt	nt	nt	nt	nt
COC(=O)c1ccc(C(=O)O)nc1	20µM*	0%	1%	2%	-7%	-5%	61%	11%	3%	12%	-3%
CC(=O)Nc1ccc(S(=O)(=O)NNC(=S)NCC2CCCO2)cc1 (stereo not given)	13µM*	0%	-4%	-8%	?	-5%	133%	2%	11%	9%	11%
CCNC(=S)NS(=O)(=O)c1ccccc1	7.9µM*	-6%	-1%	15%	-3%	-57%	-16%	12%	1%	10%	14%
NC(=O)c1ccc(/C=N/O)nc1	18µM*	2%	-7%	-2%	13%	3%	?	3%	3%	6%	2%
Cc1ccc(C)c(-n2c3nc(=O)n(C)c(=O)c-3cc3ccccc32)c1	6%	7%	0%	10%	-35%	-5%	nt	nt	nt	nt	nt
CCn1c(=O)cc(SCC(=O)NCCc2cccc(C)c2)c2ccccc21	nt	nt	1%	nt	1%	nt	nt	nt	nt	nt	nt
Cc1ccccc1-n1c(-c2ccc(=O)[nH]n2)n[nH]c1=S	6.3µM*	?	?	-18%	10%	6%	16%	-2%	0%	11%	-4%
O=[N+]([O-])c1ccccc1CN1CCN(Cc2c[nH]c3ccccc23)CC1	20µM*	10%	20%	5%	-11%	nt	5%[10.4 µM]	-23%	1%	3%	5%
COc1ccc(CCN(Cc2ccccn2)C(=S)Nc2cccc(SC)c2)cc1OC	10µM*	1%	2%	-8%	25%	nt	-6%[38.3 µM]	-26%	-11%	-8%	-3%
COc1cc(N=c2ssnc2Cl)cc(OC)c1OC	20µM*	-1%	?	-16%	?	-142%	-4%[10.4 µM]	5%	-28%	32µM*	-6%
COc1ccc(CNC(=O)CS(=O)Cc2nc(-c3ccccc3C)oc2C)cc1 (stereo not given)	6%	0%	-13%	3%	?	-1%	nt	nt	nt	nt	nt
